Screening data as filed in PubChem.
Only a selection was taken, and hits are over-represented in it overall.
Pf Dd2 growth: inhibitors of Plasmodium falciparum Dd2 growth | AID 1347417 | 4.3% of 120,000 active | P. falciparum Dd2 growth, SYBR Green, 72 h | Potency, µM (doses to about 28.9 µM), actives largely listed as inhibitors; active = well fitted inhibition curve with a large enough effect; also: nearly all actives have a fitted effect of over 65% in size
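Readout: SYBR Green fluorescence, 485 nm excitation, 535 nm emission, after ~16 h lysis at 37C. Before that, Dd2-infected red cells (2.5% hematocrit) grew 72 h with compound, 29 uM top final concentration.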
Each line names hits and unclear results; the compound was inactive in the other large screens.

Cc1cnn(CCC(=O)NC2CCN(c3ccc(=O)n(C)n3)CC2)c1	none
Cc1cn2nnc(C(=O)N3CCC(C(=O)NC4CCCCC4)CC3)c2c(=O)[nH]1	none
CCCCNC(=O)c1nnn2cc(C)[nH]c(=O)c12	none
COc1cccc(CC(=O)NCC2Cn3cccc3C(=O)N2C)c1 (stereo not given)	none
CCOc1ncccc1C(=O)N[C@H](c1cncc(OC)c1)C1CC(O)C1 (stereo not given in full)	none
Cc1cnc(CC2CCN(C(=O)C3CC3)CC2)n1Cc1ccccc1	Pf Dd2 growth 6.31µM
CN1C(=O)[C@H]2CN(Cc3ccc4[nH]ccc4c3)C[C@H]2C1=O	none
CCn1cc(S(=O)(=O)N2CCCC(Cc3noc(-c4cccnc4)n3)C2)cn1 (stereo not given)	none
CCC(C)(C)C(=O)N1CCn2c(nnc2[C@@H]2C[C@@H](O)CN2Cc2ccccc2)C1	none
O=C(c1ccncc1)N1CCC(CCOc2ccccc2)C1 (stereo not given)	none
Cc1ccc(C(=O)N2CCC(n3cc(-c4nc(C)no4)nn3)C2)c(C)c1 (stereo not given)	none
Cn1nc(C2CCCN(C(=O)C3CCOCC3)C2)n(Cc2ccccc2)c1=O (stereo not given)	none
O=C(NC(=O)c1ccccc1)Nc1ccc(-c2cc(C(F)(F)F)nn2-c2ccccc2)cc1	none
CN(Cc1cccc2ccccc12)C1CCCc2ccccc21 (stereo not given)	Pf Dd2 growth 11µM
CN(Cc1ccc(-n2cccn2)cc1)Cc1nc(Cc2cccc(F)c2)no1	none
COCCNC(=O)c1ccc(OC2CCN(S(C)(=O)=O)CC2)c(Cl)c1	none
COc1cccc(-c2cc(C3CCN(C(=O)Nc4ccc(F)cc4)CC3)[nH]n2)c1	Pf Dd2 growth 5.62µM
COc1cccc(CNCC2(COc3ccccc3)C[C@@H](O)[C@@H](O)C2)c1 (stereo not given in full)	Pf Dd2 growth 4µM
CC(C)(C)OC(=O)N1CCC(c2c(C(=O)NCc3cccs3)cnn2-c2ccc(F)cc2F)CC1	Pf Dd2 growth 4µM
CC(C)NC(=O)c1ccc(N2CC3CC(C2)[C@H]2CCCC(=O)N2C3)nc1 (stereo not given in full)	none
Cc1ccc(C(=O)N2C(C(=O)NCC(C)C)COC23CCN(C(=O)c2cccc(Cl)c2)CC3)cc1 (stereo not given)	Pf Dd2 growth 10µM
Cc1cc(C(=O)N2CCOc3ccc(CCC(N)=O)cc3C2)nn1C	none
CC(=O)c1ccc(NC(=O)O[C@@H]2CO[C@H]3[C@@H]2OC[C@@H]3NC(=O)NCc2ccccc2)cc1	none
COc1ccc(Nc2c3c(nc4ccc(NC(=O)/C=C/c5cc(OC)c(OC)c(OC)c5)cc24)CCCC3)cc1OC	Pf Dd2 growth 2.51µM
O=C(CN1CCOc2ccccc2C1)N[C@H]1CCOC[C@H]1C1CCOCC1	none
COCc1nc(-c2ccc(OC3CN(C(=O)c4ccc(OC)nc4)C3)cc2)no1	none
O=[S+]1([O-])NCC2(CCN(CC3CCOCC3)CC2)Oc2ncccc21	none
O=C(C1CCCC1)N1CC2(Cc3ccccc3NC2=O)C1	none
COc1ccc(-c2nc3n(n2)C(=O)CC(c2ccc(Cl)cc2)S3)cc1 (stereo not given)	none
CN1CCCC1CCNc1nccc(-c2cnn(-c3ccc(F)cc3)c2)n1 (stereo not given)	Pf Dd2 growth 8.9µM
Cc1ccc(-n2c(=O)c3cccnc3n2CC(=O)Nc2cccc(C)c2C)cc1	Pf Dd2 growth 3.5µM
COc1ccc(N2CC(C(=O)N3CCC(C(=O)NCc4ccc(C(F)(F)F)cc4)C3)NC2=O)cc1 (stereo not given)	none
O=C(Cc1ccc(F)cc1)N1CC(c2nnc(-c3ccncc3)o2)C2(CCOCC2)C1 (stereo not given)	none
Cn1nccc1C(=O)N1CCCCCCNC(=O)CC1c1ccccc1 (stereo not given)	none
CCc1ccc(NC(=O)[C@H](CSCc2ccccc2)N2Cc3ccccc3C2=O)cc1	none
Cc1cc(C)cc(N2CCC(NC(=O)c3ccc4[nH]ccc4c3)C2=O)c1 (stereo not given)	none
Cc1cccc(OC[C@H]2C[C@@H](NC(=O)c3ccccc3)[C@H](O)[C@@H]2O)n1	none
CCCc1nn(-c2cccc(C)c2)c(=O)n1CC(=O)NCc1ccc(C)o1	none
CCc1ccc(NC(=O)c2cc3c(=O)n(Cc4cccs4)ccc3nc2C)cc1	Pf Dd2 growth 13µM
CCn1ccnc1CN1CCC2(CCC(=O)N(CCc3ccncc3)C2)CC1	none
COc1ccc(-c2cc(C(=O)NCc3cnn(C)c3)c3c(c2)N(C)CCO3)cc1	none
O=C(CN1CCCc2nc(C3CC3)ncc2C1=O)NC1CC1	none
CC(C)(C)c1ccc(OCc2nc3ccccc3n2CCOc2ccccc2)cc1	none
COC(=O)[C@H](NC(=O)[C@@H]1[C@@H](NC(=O)Nc2cccc(SC)c2)CCN1C(=O)c1cccn1C)C(C)C	none
Cc1noc(C2CCCCCN2C(=O)c2ccnn2C)n1 (stereo not given)	none
Cc1ccc(N2C(=O)CSC23C(=O)N(CC(=O)NCCc2ccccc2)c2ccccc23)cc1 (stereo not given)	none
CCc1nc2c(c(-c3ccc(Cl)cc3)n1)CCN(Cc1ccc(NC(C)=O)cc1)CC2	Pf Dd2 growth 2.5µM
O=C(O)[C@H]1C[C@H](C(=O)NCc2ccccn2)CN(Cc2ccccc2)C1	none
CCOc1cccc(CNC(=O)[C@H]2CCC[C@H]2NC(=O)c2ccc(OC)nc2)c1	none
